Hit rate of the full screen: of about 5,500 compounds, about 2,000 (36%) were called active. Another 18% or so got no clear call; they are omitted. No stated cut-off is given here; in the data, active means normalized growth mostly below about 0.91 (no sharp cut-off); inconclusive means no clear call, values can overlap the other calls; inactive means mostly above about 0.92. This is one part of the list.
Assay: chemical genetic growth profiling, strain panel (AID 1159580);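 further: tested at 20 µM; growth read once vehicle control cultures reached saturation at 30 °C; 1 = growth at the plate median or of vehicle wells; lower values mean less growth of the strain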
Conditions: S. cerevisiae deletion strains, growth OD

Measured: normalized growth

COc1ccc2c(c1)OCC(Cc1ccc(O)c(OC)c1)C2=O (stereo not given)
inactive: locus YAL021C, strain ccr4, active compounds read low 0.982 | locus YAL026C, strain drs2, active compounds read low 0.982 | locus YAL030W, strain snc1, active compounds read low 0.968 | locus YBL061C, strain skt5, active compounds read low 0.978 | locus YBR009C, strain hhf1, active compounds read low 0.972 | locus YBR023C, strain chs3, active compounds read low 0.97 | locus YBR171W, strain sec66, active compounds read low 0.969 | locus YBR231C, strain swc5, active compounds read low 0.971 | locus YBR279W, strain paf1, active compounds read low 0.982 | locus YCL011C, strain gbp2, active compounds read low 0.953 | locus YCL016C, strain dcc1, active compounds read low 0.97 | locus YCL061C, strain MRC1, active compounds read low 0.971 | locus YCL069W, strain vba3, active compounds read low 0.979 | locus YCR088W, strain abp1, active compounds read low 0.965 | locus YDL005C, strain med2, active compounds read low 0.965 | locus YDL040C, strain nat1, active compounds read low 0.972 | locus YDR001C, strain nth1, active compounds read low 0.967 | locus YDR069C, strain doa4, active compounds read low 0.963 | locus YDR137W, strain rgp1, active compounds read low 0.922 | locus YDR159W, strain sac3, active compounds read low 0.957 | locus YDR195W, strain ref2 0.958 | locus YDR297W, strain sur2, active compounds read low 0.98 | locus YDR334W, strain swr1, active compounds read low 0.949 | locus YDR335W, strain msn5, active compounds read low 0.985 | locus YDR392W, strain spt3, active compounds read low 0.882 | locus YEL003W, strain gim4, active compounds read low 0.98 | locus YEL037C, strain rad23, active compounds read low 0.97 | locus YEL061C, strain CIN8 (second series), active compounds read low 0.977 | locus YER015W, strain faa2, active compounds read low 0.974 | locus YER016W, strain bim1, active compounds read low 0.969 | locus YER111C, strain swi4, active compounds read low 0.999 | locus YER155C, strain BEM2 (second series), active compounds read low 0.974 | locus YFR010W, strain ubp6, active compounds read low 0.949 | locus YGL167C, strain pmr1, active compounds read low 0.974 | locus YGL173C, strain kem1, active compounds read low 0.973 | locus YGL227W, strain vid30, active compounds read low 0.979 | locus YGL240W, strain doc1, active compounds read low 0.96 | locus YGL253W, strain hxk2, active compounds read low 0.974 | locus YHR013C, strain ard1, active compounds read low 1 | locus YHR027C, strain rpn1, active compounds read low 0.963 | locus YHR030C, strain SLT2, active compounds read low 1.03 | locus YHR079C, strain IRE1, active compounds read low 1.03 | locus YHR142W, strain chs7, active compounds read low 0.943 | locus YJL092W, strain hpr5, active compounds read low 0.932 | locus YJL095W, strain BCK1 (second series), active compounds read low 0.98 | locus YJL095W, strain BCK1, active compounds read low 1.05 | locus YJL115W, strain asf1, active compounds read low 0.951 | locus YJL129C, strain trk1, active compounds read low 0.943 | locus YJL154C, strain vps35, active compounds read low 0.973 | locus YJL164C, strain tpk1, active compounds read low 0.968 | locus YJL166W, strain qcr8, active compounds read low 0.991 | locus YJL187C, strain SWE1, active compounds read low 0.998 | locus YJR066W, strain TOR1, active compounds read low 0.966 | locus YKL160W, strain elf1, active compounds read low 0.985 | locus YKR026C, strain gcn3, active compounds read low 0.967 | locus YKR091W, strain srl3, active compounds read low 0.965 | locus YLL001W, strain dnm1, active compounds read low 0.954 | locus YLL026W, active compounds read low 0.975 | locus YLL041C, strain sdh2, active compounds read low 0.966 | locus YLR027C, strain aat2, active compounds read low 0.964 | locus YLR113W, strain HOG1, active compounds read low 0.979 | locus YLR221C, strain rsa3, active compounds read low 0.982 | locus YLR258W, strain gsy2, active compounds read low 0.961 | locus YLR262C, strain YPT6 (second series), active compounds read low 0.949 | locus YLR320W, strain mms22, active compounds read low 0.983 | locus YLR342W, strain FKS1, active compounds read low 0.979 | locus YLR357W, strain rsc2, active compounds read low 0.965 | locus YLR370C, strain arc18, active compounds read low 0.948 | locus YLR384C, strain iki3, active compounds read low 0.981 | locus YML120C, strain ndi1, active compounds read low 0.971 | locus YMR058W, strain fet3, active compounds read low 0.964 | locus YMR125W, strain sto1, active compounds read low 0.948 | locus YMR129W, active compounds read low 0.974 | locus YMR205C, strain PFK2, active compounds read low 0.974 | locus YMR231W, strain pep5, active compounds read low 0.99 | locus YNL071W, strain lat1, active compounds read low 0.986 | locus YNL183C, strain NPR1, active compounds read low 0.964 | locus YNL209W, strain ssb2, active compounds read low 0.988 | locus YNL248C, strain rpa49, active compounds read low 0.971 | locus YNL322C, strain KRE1 (second series), active compounds read low 0.977 | locus YNR049C, strain mso1, active compounds read low 0.965 | locus YOR001W, strain rrp6, active compounds read low 0.982 | locus YOR070C, strain gyp1, active compounds read low 0.993 | locus YOR080W, strain dia2, active compounds read low 0.97 | locus YOR083W, strain WHI5, active compounds read low 0.971 | locus YOR106W, strain vam3, active compounds read low 0.952 | locus YOR231W, strain MKK1, active compounds read low 1.06 | locus YOR265W, strain rbl2, active compounds read low 0.975 | locus YOR270C, strain vph1, active compounds read low 0.951 | locus YOR290C, strain snf2, active compounds read low 0.965 | locus YPL051W, strain arl3, active compounds read low 0.983 | locus YPL078C, strain atp4, active compounds read low 0.978 | locus YPL106C, strain sse1, active compounds read low 0.914 | locus YPL240C, strain hsp82, active compounds read low 0.957 | locus YPL256C, strain CLN2, active compounds read low 1.03

— PubChem BioAssay AID1159580 (chemical genetic matrix, 2015)
